Assay results reported in ChEMBL document CHEMBL4513216, “Probing the Open Global Health Chemical Diversity Library for Multistage-Active Starting Points for Next-Generation Antimalarials” (ACS Infect Dis, 2020).
Out of some 69,000 compounds screened, about 8,600 (12%) showed an effect of 50% or more. This is one part of a sample in which strong results are shown more often than they occur.

test system: Plasmodium berghei; experiment: Screen against P. berghei liver stage (PbLuc), transformed with Luciferase, at 10uM; assay type: functional, HepG2; settings: tested at 10 uM

SMILES | INHIBITION [%]
Cc1ccc(OCC(C)NS(C)(=O)=O)cc1C (stereo unspecified) | 15.7
CCCC1CN(CCOc2ccccc2)C(=O)c2cccnc2O1 (stereo unspecified) | 44.2
Cc1cc(C(=O)N2CC[C@H]3[C@@H]2CCC(=O)N3c2ccccc2)no1 | 53.9
CSCC[C@H](N)c1nnc(SCc2cc(C)ccc2C)o1 | 12.5
CCCNC(=O)C1(Cc2cc(-c3ccccc3)no2)CCN(C(C)=O)C1 (stereo unspecified) | -3.94
CC(C)N(C)CC(=O)NCCc1nc(C(F)(F)F)cs1 | -48.9
CCC(Nc1nc(C(F)(F)F)nc2ccccc12)C(=O)O (stereo unspecified) | -21.3
Cn1cc(C2CCCN2C(=O)c2cnc(-c3cccs3)s2)cn1 (stereo unspecified) | 37.7
Cc1csc(C2CCCN(C(=O)c3c(C)nn4cccnc34)C2)n1 (stereo unspecified) | -2.53
CCC(=O)Nc1ccc(C(C)Nc2nc3c(cnn3C)c(=O)[nH]2)cc1 (stereo unspecified) | 28.7
Cc1csc2c(N3CCNC(C(=O)Nc4ccc(F)cc4)C3)ncnc12 (stereo unspecified) | 62.8
CCOc1cccc(CNc2cncc(-n3cccn3)n2)c1 | 31.6
CC(C)n1cnnc1CN(C)C(=O)c1cccnc1O | 18.6
c1ccc2c(NCC3(N4CCOCC4)CCSC3)ncnc2c1 (stereo unspecified) | 94.5
CN(C)CCN1CCOCC2(CCCN(C(=O)c3ccccc3)C2)C1 (stereo unspecified) | 20.9
CC(=O)N1CCc2c(nc(-c3cccnc3)nc2N(C)CC(O)CO)C1 (stereo unspecified) | -31.4
O=C(O)c1ccnc(-c2ccnc(N3CCCCCC3)n2)c1 | 4.41
O=C(NCCN1CCOCC1)C1=NOC2(CCN(Cc3nccs3)C2)C1 (stereo unspecified) | 41.6
c1coc(-c2nnc(CN(Cc3cccs3)CC3CCCO3)o2)c1 (stereo unspecified) | 16.6
COCC(=O)NC(Cc1cc(N(C)C)nc(C2CC2)n1)c1ccccc1 (stereo unspecified) | 51.4
Cc1cc(C2CCC2)nc(N2CC(n3cccn3)C2)n1 | -9.91
Cc1nn(C)c(C)c1-c1nccnc1CC1CCNCC1 | -17.9
CN(Cc1cc(C[C@@H]2C[C@H](N)C2(C)C)no1)c1ccccc1 | 54.3
COc1ccc(CN2CC[C@H]3CO[C@H](CNC(=O)N(C)C)[C@H]3C2)cc1 | 12.7

SMILES | INHIBITION [%]
Cc1cccc(C(=O)NCc2ccc(N3CCCCCC3)nc2)n1 | 87.3
COCCO[C@@H]1CCN(Cc2csc(C)n2)[C@H]1Cc1ccccc1 | 18.1
Cc1nc(C)n(CC2CN(Cc3cc(C#N)ccc3F)CCO2)n1 (stereo unspecified) | 51.1
O=C(CC(F)(F)F)N1C[C@@H]2CC[C@H]1CN(Cc1ccccc1)C2 | -8.47
Cc1cccn2c(=O)cc(CN3CCCC3Cn3cccn3)nc12 (stereo unspecified) | 65.2
Cc1occc1C(=O)NCC(=O)NCCOc1ccc2c(c1)CCC2 | 42.3
COc1cccc(C)c1C(=O)N1CCc2ncnc(NCCO)c2CC1 | 27.6
Cc1ccc2nc(C)c(C)c(C(=O)N[C@H]3COC[C@@H]3N3CCCC3)c2c1 | 59.1
Cc1cnn(CC2CCCN2C(=O)CCc2ccco2)c1 (stereo unspecified) | 45.9
Cc1ncccc1Oc1ncnc(N2CCC3(CCCO3)CC2)c1C | -5.12
CCn1ccnc1CN1CCN(CC(=O)NC2CCOCC2)CC1 | 22.5
CCN(Cc1ccoc1)C(=O)C1CCN(C(=O)OC(C)(C)C)C1 (stereo unspecified) | -12.4
O=C(c1cc(=O)n(-c2ccccc2)[nH]1)N1CCCC(c2ccn[nH]2)C1 (stereo unspecified) | 55
Cc1nc(C2CN(C)CCO2)cc(N2CCC(CO)CC2)n1 (stereo unspecified) | 32.8
COc1ccccc1-n1c(C)cc(CNC(=O)NC(C)C)c1C | 25.1
O=C(c1cccnc1)N1CCCC(c2ncncc2-c2ccncc2)C1 (stereo unspecified) | 44.8
Cc1ccc(C(=O)N2Cc3ccccc3OC3(CCOCC3)C2)cn1 | 52
CC(C)c1nn(C)c(N(C)C)c1CNC(C)c1ccc2c(c1)OCO2 (stereo unspecified) | 22.3
Cc1cc(C)nc(N2CC[C@H](Oc3ccccc3F)[C@@H](O)CC2)n1 | 42.6
CNc1cc(-c2ccc(COCCN)cc2)c2cc[nH]c2n1 | -8
COc1ncccc1NC(=O)N1CCCC(CNC(=O)OC(C)(C)C)C1 (stereo unspecified) | 57.7
COc1ccccc1CNC(=O)C1=NN(c2ccc(C)cc2)C(=O)CN1 | 18.1
Clc1ccccc1C1CN(CCc2ccncc2)CCO1 (stereo unspecified) | 29.1
CCN(CC)CCNc1ncc(-c2cc(C)no2)c(-c2ccoc2C)n1 | 33.5

SMILES | INHIBITION [%]
CCc1c(C(=O)N2CCNC(=O)C2)cnn1C(C)(C)C | 3.73
COCCC(=O)Nc1cc(CC(C)(C)C)n[nH]1 | -28.6
CC(C)c1cc(O)nc(C2CCCN2C(=O)C(C)(C)C)n1 (stereo unspecified) | 23.2
CC1CN(C(=O)CN(Cc2ccccc2Cl)C2CCCC2)CCO1 (stereo unspecified) | -0.219
O=C(c1n[nH]c(=O)c2ccccc12)N1CCCCC1c1ccn[nH]1 (stereo unspecified) | 40.9
OCCN1CCC2(CC1)CC(NCc1ccccn1)c1ccccc1O2 (stereo unspecified) | 33
c1ccc(-c2nccc(N3CCc4c(ncn4C4CC4)C3)n2)cc1 | 40.9
CN1[C@@H](c2ccccc2)[C@@H](C(=O)NCc2ccccn2)C[C@@]1(C)C(=O)O | 60.1
CC(C)CC(NC(=O)OC(C)(C)C)C(N)=O (stereo unspecified) | 13.9
O=C(CC1CC1)N1CCc2ncc(Cn3cncn3)n2CC1 | 57.9
Clc1ccc(Cc2nc(CNCCn3cccn3)cs2)cc1 | 16.6
COC(=O)CCC(=O)N1CCC2(CN(Cc3ccccc3F)C2)C1 | 22.4
CCOc1cccc(C2CC(=O)NCc3nc(N(C)C)sc32)c1 (stereo unspecified) | 11.7
CNc1cc(C2CCCN2S(=O)(=O)c2cccc(F)c2)ccn1 (stereo unspecified) | 2.71
Cn1cc(Cl)c(CN(Cc2ccsc2)CC2CCCO2)n1 (stereo unspecified) | 11.5
CCOCCCC(=O)NCCC(=O)N1CCN(c2ccccn2)CC1 | -39.5
CCC(C(=O)N(Cc1ccccn1)C1CCCCC1)n1cccn1 (stereo unspecified) | 72.1
COC(=O)Cn1c(=O)[nH]c2cn(-c3cccc(C)c3)c(=O)n21 | -9.39
CC1COCCN1C(=O)NCCCn1ccnc1 (stereo unspecified) | 24.8
COC1CCN(C(=O)CCn2cccn2)CC1 | -9.85
O=C(C1CCS(=O)(=O)CC1)N1CCC(c2ccc(F)cc2)C1 (stereo unspecified) | -9.51
COc1ccc(CN2CC[C@H]3[C@H](CO[C@H]3CNC(=O)N(C)C)C2)cc1 | 4.61
Cn1cc(C2CCCN2C(=O)COCCOc2ccccc2)cn1 (stereo unspecified) | 44.1
